In PubChem BioAssay (NCATS):
Calls of active or inactive are those of the source. Calls follow the shape of the dose curve; as a rule, active = well fitted curve in the direction sought with a large enough effect; inconclusive = small, poorly fitted or top-dose-only effect, or another doubt; inactive = no such curve, though single readings can be large; an effect the other way counts as inactive or inconclusive.

Tests used:
[1] = biological target: Alpha-galactosidase (Coffea arabica) (UniProt Q42656); assay: Counterscreen for Glucocerebrosidase Inhibitors: qHTS Assay for Coffee Bean alpha-Galactosidase at pH 4.5 (AID 957); also: series mostly up to about 77 µM
Summary of the method: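 Coffee bean enzyme (2 nM) with 80 uM 4-methylumbelliferyl alpha-D-galactopyranoside in 50 mM citric acid, 0.005% Tween-20, pH 4.5, 20 min at room temperature; compounds 0.7 nM–77 uM. Stopped at pH 10, fluorescence 365/440 nm; AC50 from Hill fits.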

[2] = biological target: Alpha-galactosidase (Coffea arabica) (UniProt Q42656); assay: Counterscreen for Glucocerebrosidase Inhibitors: qHTS Assay for Coffee Bean alpha-Galactosidase at pH 5.9 (AID 998)
Summary of the method: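 Compounds were titrated from 0.7 nM to 77 uM against green coffee bean alpha-galactosidase (2 nM) using 80 uM fluorogenic 4-methylumbelliferyl substrate. After 20 min at room temperature, reactions were stopped at pH 10 and read by fluorescence.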

Alpha-galactosidase (Coffea arabica), sequence (Q42656 whole entry, looked up): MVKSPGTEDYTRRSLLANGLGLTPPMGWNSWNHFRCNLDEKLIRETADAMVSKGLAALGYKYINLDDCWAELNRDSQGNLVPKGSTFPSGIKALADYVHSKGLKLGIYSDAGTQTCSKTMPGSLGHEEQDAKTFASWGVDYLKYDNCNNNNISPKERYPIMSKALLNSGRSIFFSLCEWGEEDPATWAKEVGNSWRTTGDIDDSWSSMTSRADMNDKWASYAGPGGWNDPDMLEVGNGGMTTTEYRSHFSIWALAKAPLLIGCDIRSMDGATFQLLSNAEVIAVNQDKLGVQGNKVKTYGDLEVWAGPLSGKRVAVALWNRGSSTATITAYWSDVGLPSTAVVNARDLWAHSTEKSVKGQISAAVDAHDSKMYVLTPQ

## C#CCN1C(C)=C(C(=O)OC)[C@@H](c2cccc([N+](=O)[O-])c2)C(C(=O)OCC)=C1C
[1]
  outcome: inactive
[2]
  outcome: inactive

## C[C@@H](CN(C)C)CN1c2ccccc2CCc2ccccc21
[1]
  outcome: inactive
[2]
  outcome: inactive

## CC(=O)[C@@]1(O)CC[C@@H]2[C@@H]3CCC4=CC(=O)CC[C@@]4(C)[C@H]3CC[C@]21C
[1]
  outcome: inactive
[2]
  outcome: inactive

## CCn1ccnc1C[C@@H]1COc2ccccc2O1
[1]
  outcome: inactive
[2]
  outcome: inactive

## C=C/C(C)=C/[C@]1(C)SC(=O)C(C)=C1O
[1]
  outcome: inactive
[2]
  outcome: inactive

## Cc1cccc(/C=C\c2ccccc2)n1
[1]
  outcome: inactive
[2]
  outcome: inactive

## OC[C@@H]1O[C@@H](n2cnc3c(N[C@@H]4C[C@@H]5CC[C@H]4C5)ncnc32)[C@@H](O)[C@H]1O
[1]
  outcome: inactive
[2]
  outcome: inactive

## OC[C@@H]1O[C@@H](n2cnc3c(NC4CCCC4)ncnc32)[C@@H](O)[C@H]1O
[1]
  outcome: inactive
[2]
  outcome: inactive

## CC[C@H](C)N(C)C(=O)c1cc2ccccc2c(-c2ccccc2Cl)n1
[1]
  outcome: inactive
[2]
  outcome: inactive

## C=CCc1ccccc1OC[C@H](O)CNC(C)C
[1]
  outcome: inactive
[2]
  outcome: inactive

## O=C1N=C(O)CN1/N=C\c1ccc(-c2ccc([N+](=O)[O-])cc2)o1
[1]
  outcome: inactive
[2]
  outcome: inactive

## C=CCN1CCc2c(cc(O)c(O)c2Cl)[C@H](c2ccccc2)C1
[1]
  outcome: inactive
[2]
  outcome: inactive

## C[C@]1(C2CCCC2)Cc2cc(OCC(=O)O)c(Cl)c(Cl)c2C1=O
[1]
  outcome: inactive
[2]
  outcome: inactive

## CNC(=O)[C@@H]1O[C@@H](n2cnc3c(NCc4cccc(I)c4)ncnc32)[C@H](O)[C@@H]1O
[1]
  outcome: inactive
[2]
  outcome: inactive

## CC(C)(C)NC[C@H](O)COc1cccc2[nH]c(=O)[nH]c12
[1]
  outcome: inactive
[2]
  outcome: inactive

## Nc1ccc(CCNc2ncnc3c2ncn3[C@@H]2O[C@@H](CO)[C@H](O)[C@@H]2O)cc1
[1]
  outcome: inactive
[2]
  outcome: inactive

## COc1ccc(CCN(C)CCC[C@@](C#N)(c2cc(OC)c(OC)c(OC)c2)C(C)C)cc1OC
[1]
  outcome: inactive
[2]
  outcome: inactive

## O=C1NC(O)=NC1(c1ccccc1)c1ccccc1
[1]
  outcome: inactive
[2]
  outcome: inactive

## O=C(O)[C@H]1CCCNC1
[1]
  outcome: inactive
[2]
  outcome: inactive

## CN(C)C(=O)/N=N\C(=O)N(C)C
[1]
  outcome: inactive
[2]
  outcome: inactive

## CC1=C(\C=C/C(C)=C/C=C\C(C)=C\C(=O)O)C(C)(C)CCC1
[1]
  outcome: inactive
[2]
  outcome: inactive

## NC(N)=N[C@H](CCC(=O)O)C(=O)O
[1]
  outcome: inactive
[2]
  outcome: inactive

## C[C@@H](C(=O)O)c1cccc(C(=O)c2ccccc2)c1
[1]
  outcome: inactive
[2]
  outcome: inactive

## CN1CCc2c(cc(O)c(O)c2Cl)[C@H](c2cccc(Cl)c2)C1
[1]
  outcome: inactive
[2]
  outcome: inactive

## CC[C@@H]1CN2CCc3cc(OC)c(OC)cc3[C@H]2C[C@@H]1C[C@@H]1NCCc2cc(OC)c(OC)cc21
[1]
  outcome: inactive
[2]
  outcome: inactive

## N[C@@H]1CCN(O)C1=O
[1]
  outcome: inactive
[2]
  outcome: inactive

## COc1cc2nc(N3CCN(C(=O)[C@H]4CCCO4)CC3)nc(N)c2cc1OC
[1]
  outcome: inactive
[2]
  outcome: inactive

## Cc1ccccc1/C=C\C1=NCCN1
[1]
  outcome: inactive
[2]
  outcome: inactive

## CCCCCCCCCCCCCCCCCCOC[C@@H](COP(=O)([O-])OCC[N+](C)(C)C)OC
[1]
  outcome: inactive
[2]
  outcome: inactive

## CCCCC[C@H](O)c1cccc(OCc2ccc3ccccc3n2)c1
[1]
  outcome: inactive
[2]
  outcome: inactive

## C#C[C@H](N)CCC(=O)O
[1]
  outcome: inactive
[2]
  outcome: inactive

## Cc1cc(C)c(/C=C2/C(=O)Nc3ccccc32)[nH]1
[1]
  outcome: inactive
[2]
  outcome: inactive

## Nc1nc(Cl)nc2c1ncn2[C@@H]1O[C@@H](COP(=O)(O)OP(=O)(O)OP(=O)(O)O)[C@@H](O)[C@H]1O
[1]
  outcome: inactive
[2]
  outcome: inactive

## Oc1cc2c(c(Cl)c1O)CCNC[C@H]2c1ccccc1
[1]
  outcome: inactive
[2]
  outcome: inactive

## COc1ccccc1OC[C@H](O)CN1CCN(CC(=O)Nc2c(C)cccc2C)CC1
[1]
  outcome: inactive
[2]
  outcome: inactive

## O=S(=O)(NCCNC/C=C\c1ccc(Br)cc1)c1cccc2cnccc12
[1]
  outcome: inactive
[2]
  outcome: inactive

## N[C@H](Cc1ccc(F)cc1)C(=O)O
[1]
  outcome: inactive
[2]
  outcome: inactive

## OC[C@@H]1O[C@@H](n2cnc3c(NC4CCCCC4)ncnc32)[C@@H](O)[C@H]1O
[1]
  outcome: inactive
[2]
  outcome: inactive

## O=C(NC[C@H]1CCCCN1)c1cc(OCC(F)(F)F)ccc1OCC(F)(F)F
[1]
  outcome: inactive
[2]
  outcome: inactive

## CC(C)NC[C@H](O)c1cc(O)cc(O)c1
[1]
  outcome: inactive
[2]
  outcome: inactive

## C[C@H](N)C(=O)OC(C)(C)Cc1ccc(Cl)cc1
[1]
  outcome: inactive
[2]
  outcome: inactive

## c1ccc2c(c1)CCC[C@H]2C1=NCCN1
[1]
  outcome: inactive
[2]
  outcome: inactive

## CC(=O)O[C@@H](C)C[N+](C)(C)C
[1]
  outcome: inactive
[2]
  outcome: inactive

## COc1cc2c(cc1OC)[C@H](c1ccccc1)CN(C)CC2
[1]
  outcome: inactive
[2]
  outcome: inactive

## COC(=O)[C@H](N)Cc1ccc(Cl)cc1
[1]
  outcome: inactive
[2]
  outcome: inactive

## NC[C@H](O)C1CCCCCCC1
[1]
  outcome: inactive
[2]
  outcome: inactive

## CN1CCc2cc(O)c(O)cc2[C@H](c2ccccc2)C1
[1]
  outcome: inactive
[2]
  outcome: inactive

## N[C@@H](CO)C(=O)NNCc1ccc(O)c(O)c1O
[1]
  outcome: inactive
[2]
  outcome: inactive

## CC(C)(C)c1onc(OCP(=O)(O)O)c1C[C@@H](N)C(=O)O
[1]
  outcome: inactive
[2]
  outcome: inactive

## CNCC[C@H](Oc1ccccc1C)c1ccccc1
[1]
  outcome: inactive
[2]
  outcome: inactive

## OC[C@H]1O[C@@H](n2cnc3c(NCCc4ccccc4)ncnc32)[C@H](O)[C@H]1O
[1]
  outcome: inactive
[2]
  outcome: inactive

## CSc1ccc2c(c1)N(CC[C@H]1CCCCN1C)c1ccccc1S2
[1]
  outcome: inactive
[2]
  outcome: inactive

## Fc1ccc(C(c2ccc(F)cc2)N2CCN(C/C=C\c3ccccc3)CC2)cc1
[1]
  outcome: inactive
[2]
  outcome: inactive

## CN1CCN2c3ccccc3Cc3ccccc3[C@@H]2C1
[1]
  outcome: inactive
[2]
  outcome: inactive

## C[C@@H]([C@H](O)c1ccc(O)cc1)N1CCC(Cc2ccccc2)CC1
[1]
  outcome: inactive
[2]
  outcome: inactive
